Screening results (PubChem)
Most compounds without a hit are left out; they make up all but 21% or so of the library.
Pf growth 48h – P. falciparum growth inhibition at 48 hours (one generation). P. falciparum luciferase growth in erythrocytes, 48 h. Potency, µM (series often up to 28.7 µM), without a hit: top-dose activity change, negative = inhibition, most hits filed as inhibitors. hit rate 5.9% among 310,000. AID 504832; active = well fitted inhibition curve with a large enough effect; inconclusive = small, poorly fitted or top-dose-only effect, or another doubt; inactive = no such curve, though single readings can be large or run the other way; note: potency is the fitted concentration of half-maximal effect; % is set by controls: 0 for no effect and ±100 for the full control effect
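Luciferase-expressing parasites in RBCs, 2% Hct / 0.1% parasitemia final; RPMI 1640 + 0.5% Albumax; 37 C, 5% CO2, one generation; luminescence read-out, lower signal = inhibition.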
Pf growth 96h – P. falciparum growth inhibition at 96 hours | hit rate 6.9% among 320,000 | P. falciparum luciferase reporter growth, 96 h | Potency, µM (highest dose often 28.7 µM), without a hit: at the top dose activity change, negative = inhibition, most hits filed as inhibitors; active = well fitted inhibition curve with a large enough effect; inconclusive = small, poorly fitted or top-dose-only effect, or another doubt; inactive = no such curve, though single readings can be large or run the other way; note: potency is the fitted concentration of half-maximal effect; % is set by controls: 0 for no effect and ±100 for the full control effect
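P. falciparum expressing integrated firefly luciferase grown in erythrocytes (2% hematocrit, 0.05% parasitemia final) with compounds for 96 hours at 37 C, 5% CO2. Growth inhibition read as loss of luminescence after adding luciferase detection reagent.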
Cycloheximide cs – counter-screen hit for Shiga toxin inhibitors, cycloheximide. hit rate 12% among 300,000. cell reporter, cycloheximide protein synthesis inhibition counterscreen. max response, %. AID 2314; in the data active = max response mostly above about 13%, no sharp cut-off; inactive = mostly below about 14%; note: read at 38.3 µM for the half of the compounds with a filed dose; 0% is about no effect
SARS PLP yeast – inhibitors of SARS-CoV papain-like protease in yeast | S. cerevisiae expressing SARS-CoV PLpro, growth rescue | Potency, µM (doses to about 32.9 µM), for the others: top-dose activity, positive = growth rescue, most hits filed as activators | hit rate 0.19% among 330,000 | AID 485353; note: potency is the fitted concentration of half-maximal effect; 0% is about no effect; nearly all actives have a fitted effect of over 55% in size
Shiga toxin inh – Shiga toxin inhibition; hit rate 9.2% among 290,000; AID 2315; Vero cells, Shiga toxin protein synthesis inhibition reporter; inhibition, % at 38.7 µM; in the data active = inhibition mostly above about 28%, no sharp cut-off; inactive = mostly below about 43%; note: 0% is about no effect
NS1 inh – influenza NS1 inhibition. Potency, µM (series often up to 46.1 µM), for inactives: top-dose activity, positive = more growth. hit rate 0.4% among 270,000. AID 2326; note: potency is the fitted concentration of half-maximal effect; actives are rising curves; nearly all actives have a fitted effect of over 50% in size
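Read-out: OD600 growth recovery of NS1-expressing budding yeast. Cells grown overnight at 30C in -URA glucose medium, washed, resuspended and diluted 1:100 in 2% galactose assay medium, pH 6.0. Same strain lacking NS1 served as positive control.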
The depositor's hits bear a star; i = inactive; u = inconclusive; x = no result given; [ ] = another dose, or the depositor's remark. Unless noted, calls come from the whole dose curve.

SMILES | Pf growth 48h | Pf growth 96h | Cycloheximide cs | SARS PLP yeast | Shiga toxin inh | NS1 inh
COc1cccc(NC(=O)N2CCN(c3cccc(C)c3C)CC2)c1 | -23% | x | 38* | -27% | 66* | -68%
Cc1cccc(/C=C/c2nc3ccccc3c(=O)[nH]2)c1 | -16% | -19% | 29* | 1% | 112* | 2%
CC(=O)N1CCN(c2ccccc2NC(=O)c2ccc(Br)o2)CC1 | -12% | -4% | 2 | 24% | -14 | 2%
Cc1cc(=O)[nH]c(SCC(=O)OCc2ccccc2)c1C#N | 61% | u | -1 | -1% | 13 | 4%
O=C(O)CC/C(=N\Nc1ccc(S(=O)(=O)N2CCOCC2)cc1[N+](=O)[O-])c1cccs1 | 6.6µM* | 12µM* | -5 | 3% | -2 | 5%
Cc1ccc(C)c(NC(=S)NNC(=O)c2sccc2C)c1 | 14% | 7%[5.75 µM] | 29* | 1% | 121* | -4%
COC(=O)c1ccc(OCC(=O)NCCC2=CCCCC2)c(OC)c1 | x | x | x | -13% | x | x
Cc1ccc(Nc2nc3ccccc3o2)cc1F | x | i | 38* | 5% | 83 | 1%
O=C(c1cc(-c2ccc(Cl)cc2Cl)on1)N1CCCC1 | 51% | u | 23* | -4% | 89* | -31%
CCOc1ccc(CCNC(=O)c2cccc(S(=O)(=O)N3CCOCC3)c2)cc1OCC | u | u | x | -1% | x | x
Cc1c(Cl)cccc1NC(=O)CNC(=O)Cc1c[nH]c2ccccc12 | -26% | u | x | 1% | x | x
CC1CCCCN1S(=O)(=O)c1ccc(C(=O)Nc2nnc(-c3ccncc3)o2)cc1 (stereo not given) | u | u | 4 | 1% | -5 | x
CN(c1ccccc1)S(=O)(=O)c1ccc(C(=O)OCC(=O)N2CCOCC2)cc1 | 5% | 6% | -2 | -6% | 10 | -7%
CC(=O)Nc1c(I)c(C(=O)N[C@H]2C(O)O[C@H](CO)[C@@H](O)[C@@H]2O)c(I)c(N(C)C(C)=O)c1I (stereo not given in full) | 14% | 118% | x | x | x | x
CCCCC(CC)C(=O)Nc1cc(C(=O)NCc2ccc(C)cc2)ccc1N1CCC2(CC1)CC(c1ccccc1)=NO2 (stereo not given) | 3.3µM* | 2.1µM* | -3 | -4% | 1 | u
COc1ccc2c(c1OC)C(=O)OC2Nc1nc(-c2ccc(-c3ccccc3)cc2)cs1 (stereo not given) | 425% | i | 80* | -85% | 121* | -23%
Cn1c(CNc2ccccc2)nc2ccccc21 | 143% | 0% | 37* | -2% | 67* | -81%
O=C(NCc1ccccc1)C1(c2cccc(F)c2)CCCC1 | -11% | 1% | 5 | 0% | 6 | x
Cc1ccc(-n2nc3c(=O)n(CCCC(=O)NCCc4ccccc4Cl)nc(C)c3c2C)cc1 | x | x | 11 | x | -3 | x
COc1cccc(C(=O)Cn2c(NCCO)nc3ccccc32)c1 | -16% | u | -4 | 2% | 19 | 8%[9.22 µM]
Cc1ccc(Nc2nc(-c3ccc(S(=O)(=O)N4CCOCC4)cc3)cs2)cc1Cl | 10µM* | -11% | 15 | 2% | 34 | 11%
O=C(CCl)Nc1cccn2ncnc12 | 10µM* | x | 6 | u | -14 | 7%
Cc1ccc2nc(-c3ccccc3)cc(C(=O)N3CC(C)OC(C)C3)c2c1 (stereo not given) | 10µM* | u | x | -3% | x | x
COc1ccccc1CNS(=O)(=O)c1ccc2c(c1)CCCN2C(C)=O | -1% | u | -8 | 16% | -9 | u
O=C(O)[C@H](C1NCCS1)N1Cc2ccccc2C1 (stereo not given in full) | x | x | x | x | x | 1%
SMILES | Pf growth 48h | Pf growth 96h | Cycloheximide cs | SARS PLP yeast | Shiga toxin inh | NS1 inh
Cc1ccc(C)c(NC(=S)N2CCN(S(C)(=O)=O)CC2)c1 | 6% | 20% | 8 | -1% | -5 | 8%
ClC1=C(Cl)C(Cl)(C2(Cl)C(Cl)=C(Cl)C(Cl)=C2Cl)C(Cl)=C1Cl | x | x | -15 | x | -21 | x
CC(C)C(=O)NNC(=O)CSc1nc(C2CCCCC2)nc2ccccc12 | 1% | 1.5µM* | -3 | 16% | -15 | 11%
C/C(=N\Nc1cc(N2CCOCC2)ncn1)c1ccccc1 | 0% | u | 28* | -7% | 30* | 12%
COC(=O)c1ccc(C(=S)N2CCOCC2)cc1 | 14% | -10% | 6 | 3% | -3 | -35%
Cc1cccc(NC2=C(Cl)C(=O)OC2NC(=O)c2ccccc2)c1 (stereo not given) | -4% | x | -7 | 5% | -4 | -2%
Cc1ccccc1C1NC(c2ccccc2C)C([N+](=O)[O-])C(C)(C)C1[N+](=O)[O-] (stereo not given) | u | u | 1 | 0% | 3 | 5%
c1ccc(-c2c[n+]3c(n2-c2ccccc2)CCC3)cc1 | 0.83µM* | u | -1 | 1% | 18 | 7%
Cc1ccc(-n2c(=O)[nH]c3ncccc3c2=O)cc1 | 10% | -2% | 1 | 1% | -4 | 1%
CCOc1ccc(NC(=O)c2ccc3nccnc3c2)cc1 | 102% | x | 52* | 8% | 62 | -12%
O=C(NNC1=C(C(=O)C(F)(F)F)CCC1)c1ccccc1O | x | -6% | 32 | -8% | 37* | -92%
Cc1c(C(=O)NCCC2=CCCCC2)oc2ccc(S(=O)(=O)N3CCOCC3)cc12 | 12µM* | 34% | 7 | -3% | -18 | -10%
Oc1ccccc1N=Cc1c(O)ccc2ccccc12 | u | 10µM* | 11* | -6% | 39* | -57%
Cc1ccc(NC(=S)N2CCCCCC2)cc1 | 35% | 94% | 37* | 0% | 75* | -2%
Cc1ccc(C)c(N2CCN(C(=O)c3ccc4nc(N5CCOCC5)sc4c3)CC2)c1 | u | 62% | 4 | -3% | 2 | -1%
COc1ccc(/C=N/Nc2nnc(-c3ncc[nH]3)c3ccccc23)cc1 | 98% | 189% | 25* | 0% | 78* | 3%
Cc1ccc(S(=O)(=O)Nc2ccc(F)cc2)cc1C(=O)N1CCOCC1 | x | x | x | -1% | x | x
OC(CN1CCN(c2ccccn2)CC1)Cn1c2ccccc2c2ccccc21 (stereo not given) | u | 1.9µM* | -4 | -5% | 0 | -40%
c1ccc(C2CC(c3cccs3)=NN2c2ccccc2)cc1 (stereo not given) | 10µM* | 10µM* | 33* | 0% | 94* | 1%
O=C(Nc1cc(Cl)cc(Cl)c1)c1ccno1 | 8%[0.00184 µM] | 23% | -2 | -6% | -4 | -6%
O=C(CNC(=O)c1ccco1)NCC(c1ccco1)N1CCCCC1 (stereo not given) | -27% | -27% | x | 3% | x | x
CC(=O)[C@@H]1[C@@H](C(=O)c2ccccc2)[C@]2(C(=O)Nc3ccccc32)[C@H]2C=Cc3cc(F)ccc3N12 | -14% | u | 1 | -12% | -3 | 11%
O=S(=O)(NCCCN1CCOCC1)c1ccc2c(c1)OCCO2 | 18% | 10µM* | -3 | 1% | -16 | x
CC(C)CCn1c(=S)[nH]c2ncccc2c1=O | 6% | u | 2 | 11% | 0 | -4%
OCCC1CN(Cc2ccc3nsnc3c2)CCN1CCc1ccccc1 (stereo not given) | -5% | 12µM* | -2 | 0% | -7 | -3%
